± gives the standard deviation.
Assays:
Details in all cases: modulator concentration 10 µM
[1] = test system: RAW-Dual (murine macrophage reporter line); assay: NF-kB reporter (SEAP) activity fold change vs agonist alone; higher = enhanced NF-kB activity
How it was run: (§1)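 RAW-Dual murine macrophage reporter cells were seeded at 50 000 per well in 384-well plates and pre-incubated 1 hour at 37 °C with compound pin-transferred to 10 μM final. After 1 hour, a PRR agonist was added and cells incubated overnight. Supernatant NF-κB (SEAP, QUANTI-Blue, 620 nm absorbance) and IRF (Lucia luciferase, QUANTI-Luc, luminescence) signals were divided by the mean agonist-only control on the same plate to give fold change. Two replicate plates were averaged, with errors by propagation.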

[2] = test system: RAW-Dual (murine macrophage reporter line); assay: IRF reporter (Lucia luciferase) activity fold change vs agonist alone; higher = enhanced IRF activity
How it was run: as §1

[3] = test system: RAW-Dual (murine macrophage reporter line); assay: viability score (confluency relative to resting cells, overnight) (fraction); higher = more viable, active = viable (0.7 or more)
How it was run: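 RAW-Dual macrophages in 384-well plates were incubated overnight with compound, final concentration 10 μM. Confluency images from IncuCyte were processed in IncuCyte software into two masks covering all imaged wells. The viability score is each well's confluency relative to resting cells, and a compound met the cutoff when both masks exceeded 70% of resting cells.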

[4] = agonist: CpG ODN 1826 0.5 ug/mL

Compound	NF-kB reporter [1, 4]	NF-kB reporter ([1]; agonist: LPS 0.1 ug/mL)	NF-kB reporter ([1]; agonist: MPLA […])	IRF reporter ([2]; agonist: 3'3'-cGAMP 10 ug/mL)	IRF reporter ([2]; agonist: LPS 0.1 ug/mL)	IRF reporter ([2]; agonist: MPLA […])	viability score [3]
COc1ccc(Cc2nnc(C3CCN(S(C)(=O)=O)CC3)s2)cc1	0.978 ± 0.069	1.04 ± 0.085	0.93 ± 0.12	1.06 ± 0.093	1.25 ± 0.076	1.09 ± 0.13	0.994 (active)
CC(=O)c1cccc(NC(=O)CSc2nnc3c4ccccc4n(C)c3n2)c1	0.817 ± 0.063	0.835 ± 0.069	0.994 ± 0.091	0.904 ± 0.042	1.27 ± 0.11	1.41 ± 0.21	1.01 (active)
CC(=O)Nc1cccs1	1.09 ± 0.14	1.06 ± 0.072	0.986 ± 0.035	0.944 ± 0.12	1.07 ± 0.11	1.04 ± 0.078	0.998 (active)
CSc1nnc(CSc2nc(C)cc(C)n2)n1-c1cccc(C(F)(F)F)c1	0.958 ± 0.041	0.862 ± 0.071	1.17 ± 0.07	0.961 ± 0.053	1.36 ± 0.34	1.37 ± 0.44	0.953 (active)
O=c1[nH][nH]c(=O)c2c(N=Cc3cc4c(cc3[N+](=O)[O-])OCO4)cccc12	0.878 ± 0.082	0.823 ± 0.074	0.961 ± 0.096	0.983 ± 0.031	1.13 ± 0.18	1.22 ± 0.28	0.995 (active)
O=C(O)CCC(=O)c1ccc(-c2ccccc2)cc1	0.806 ± 0.11	0.842 ± 0.1	0.87 ± 0.07	0.931 ± 0.049	0.984 ± 0.087	0.999 ± 0.078	0.986 (active)
CC(=O)NNC(=O)c1ccncc1	1.13 ± 0.089	1.13 ± 0.074	1.03 ± 0.043	1 ± 0.15	1.07 ± 0.14	1.07 ± 0.26	0.996 (active)
COC(=O)C1=C(C)NC(C)=C(C(=O)OC)C1c1ccccc1[N+](=O)[O-]	1.27 ± 0.1	1.33 ± 0.073	1.82 ± 0.17	0.374 ± 0.017	0.585 ± 0.035	0.414 ± 0.038	0.907 (active)
COC(=O)Nc1nc2cc(C(=O)c3ccccc3)ccc2[nH]1	1.96 ± 0.28	1.23 ± 0.23	1.31 ± 0.13	0.093 ± 0.0033	1.04 ± 0.19	1.6 ± 0.22	0.661 (inactive)
CC(=O)N1CCN(c2ccc(OC[C@H]3CO[C@](Cn4ccnc4)(c4ccc(Cl)cc4Cl)O3)cc2)CC1	0.723 ± 0.072	1.06 ± 0.071	1.03 ± 0.025	0.925 ± 0.094	1.07 ± 0.15	1.07 ± 0.27	1 (active)
O=C(OC1Cc2c(O)cc(O)cc2OC1c1cc(O)c(O)c(O)c1)c1cc(O)c(O)c(O)c1 (configuration not stated)	0.321 ± 0.094	1.04 ± 0.083	1.02 ± 0.092	0.822 ± 0.029	1.13 ± 0.22	1.06 ± 0.1	1.01 (active)
c1ccc(Nc2nc(Nc3ccccc3)nc(N3CCCCC3)n2)cc1	0.605 ± 0.04	1.01 ± 0.062	0.977 ± 0.064	1.05 ± 0.053	1.53 ± 0.15	1.22 ± 0.2	0.995 (active)
CCN(CC)CC#CCOC(=O)C(O)(c1ccccc1)C1CCCCC1 (configuration not stated)	0.65 ± 0.059	1.2 ± 0.094	1.18 ± 0.053	0.92 ± 0.062	1.67 ± 0.11	1.3 ± 0.32	0.293 (inactive)
O=C(NC1CC2CCC1C2)c1ccccc1 (configuration not stated)	0.907 ± 0.09	0.994 ± 0.081	0.972 ± 0.046	1.02 ± 0.11	1.01 ± 0.13	0.869 ± 0.15	0.995 (active)
c1ccc(CSc2nnc(-c3ccncc3)o2)cc1	1.08 ± 0.075	1.18 ± 0.073	1.44 ± 0.13	0.379 ± 0.017	0.65 ± 0.056	0.501 ± 0.068	0.988 (active)
CC(c1ccccc1)c1nnc(NC(=O)c2ccco2)s1 (configuration not stated)	0.853 ± 0.29	1.12 ± 0.12	1.04 ± 0.1	0.906 ± 0.027	1.13 ± 0.23	1.3 ± 0.32	0.968 (active)
COC(=O)CCc1ccc(OCC(O)CNC(C)C)cc1 (configuration not stated) [Prestw-1137]	1.06 ± 0.087	1.06 ± 0.084	1.02 ± 0.081	0.951 ± 0.043	0.911 ± 0.067	0.827 ± 0.11	1 (active)
CCN(CC)C(=S)SSC(=S)N(CC)CC	1.2 ± 0.097	0.633 ± 0.041	2.07 ± 0.22	2.71 ± 0.29	0.201 ± 0.025	0.114 ± 0.018	0.461 (inactive)
O=S1(=O)N=C(Oc2ccc3ccccc3c2)c2ccccc21	0.889 ± 0.15	1.23 ± 0.1	1.22 ± 0.21	0.91 ± 0.063	0.942 ± 0.14	0.991 ± 0.11	0.992 (active)
COc1cc2c(Oc3ccc(NC(=O)C4(C(=O)Nc5ccc(F)cc5)CC4)cc3F)ccnc2cc1OCCCN1CCOCC1	0.179 ± 0.0098	0.146 ± 0.013	0.238 ± 0.011	0.0512 ± 0.015	0.0684 ± 0.0041	0.138 ± 0.025	0.136 (inactive)
Cc1ccc(CN2C3=NCCCN3c3ccccc32)cc1.Cl	0.294 ± 0.047	1.25 ± 0.13	1.32 ± 0.17	0.881 ± 0.026	1.27 ± 0.17	1.34 ± 0.2	0.999 (active)
CC1=C(C(=O)Nc2cccc(C)n2)C(c2ccsc2)C2=C(CC(C)(C)CC2=O)N1 (configuration not stated)	1.04 ± 0.16	1.02 ± 0.057	0.996 ± 0.059	0.954 ± 0.04	1.2 ± 0.086	0.979 ± 0.12	1.01 (active)
COc1ccc2sc(C)[n+](CCCS(=O)(=O)[O-])c2c1	0.951 ± 0.088	1.08 ± 0.074	0.923 ± 0.064	0.923 ± 0.086	1.05 ± 0.12	1.1 ± 0.3	1 (active)
Cn1cnc2c(F)c(Nc3ccc(Br)cc3Cl)c(C(=O)NOCCO)cc21	0.288 ± 0.015	0.124 ± 0.0099	0.183 ± 0.013	0.852 ± 0.061	3.68 ± 0.24	2.42 ± 0.19	0.684 (inactive)
COc1ccc(S(=O)(=O)NCc2ccnc(-c3ccncc3)c2)cc1Cl	0.831 ± 0.098	1.06 ± 0.1	0.964 ± 0.16	0.388 ± 0.02	0.969 ± 0.07	1.11 ± 0.11	0.999 (active)
CCC(C(=O)NCc1ccnc(-c2ccncc2)c1)c1ccccc1 (configuration not stated)	1.27 ± 0.09	1.1 ± 0.084	1.12 ± 0.03	0.574 ± 0.029	0.654 ± 0.086	0.545 ± 0.12	0.994 (active)

— the supplement of paper PMC10646978
